# Test results from PubChem BioAssay.
# Activity calls are given as the source filed them.
# Assays:
# [1] = binders of probe aFSTL3 on microarray, primary screen, stem cell growth factor project, biochemical, small-molecule microarray, fluorescence 635/667 (AID 1064); conditions: higher = more signal;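 further: measures binding of the biotinylated anti-FSTL3 antibody to printed compounds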
# [2] = binders from COS7 lysate, DM2A8 probe, primary screen, torsin A project, cell lysate, small-molecule microarray, fluorescence 635/667 (AID 1065); conditions: higher = more signal, COS7 lysate expressing mutant human TOR1A
# [3] = binders of probe aFGF2 on microarray, primary screen, stem cell growth factor project, biochemical, small-molecule microarray, fluorescence 635/667 (AID 1067); conditions: higher = more signal;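 further: measures binding of biotinylated aFGF2 protein to printed compounds on slides; z-score merges feature fluorescence and signal-to-noise across triplicate slides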
# [4] = binders of probe aFGF10 on microarray, primary screen, stem cell growth factor project, biochemical, small-molecule microarray, fluorescence 635/667 (AID 1071); conditions: higher = more signal;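 further: score merges 667 nm spot intensity and signal to noise from triplicate slides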
# [5] = biological target: Neurogenic locus notch homolog protein 2 (Homo sapiens) (UniProt Q04721); test: Notch2 binders on small-molecule microarrays, primary screen, biochemical, small-molecule microarray, 635 nm fluorescence, stem cell growth factors (AID 1073); conditions: Notch2 binding, higher = more signal
# [6] = biological target: Pro-neuregulin-1, membrane-bound isoform (Homo sapiens) (UniProt Q02297); test: NRG1 binders on small-molecule microarrays, primary screen, psychiatric disease protein project, biochemical, small-molecule microarray, fluorescence 635/667 (AID 1075); conditions: NRG1 binding, 635 nm fluorescence, higher = more signal;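 further: score combines 667 nm spot fluorescence with signal to noise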
# [7] = system: Neuregulin-1 EGF-like domain; test: binders of neuregulin-1 EGF-like domain, primary screen, biochemical, small-molecule microarray, 635 nm fluorescence (AID 1081); conditions: small-molecule microarray binding, higher = more signal;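 further: binding of the protein to compounds printed on small-molecule microarray slides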
# [8] = FRG1 promoter luciferase signal modulators, primary screen, FRG1 inhibition for FSHD, cell-based, C2C12 myotubes, firefly/Renilla luciferase, luminescence (AID 1084); conditions: higher = more signal, called active from +8 up or from −8 down
# [9] = binders of probe aFST on microarray, primary screen, stem cell growth factor project, biochemical, small-molecule microarray, fluorescence 635/667 (AID 1086); conditions: higher = more signal;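 further: score merges 667 nm fluorescence with signal-to-noise of each printed compound spot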
# [10] = binders of probe aHhip on microarray, primary screen, stem cell growth factor project, biochemical, small-molecule microarray, fluorescence 635/667 (AID 1087); conditions: higher = more signal;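 further: score merges spot fluorescence at 667nm with spot signal to noise ratio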
# [11] = system: PRMT1 (protein arginine N-methyltransferase 1); test: PRMT1 binders on small-molecule microarrays, primary screen, biochemical, small-molecule microarray, 635 nm fluorescence (AID 1088); conditions: small-molecule microarray binding, higher = more signal;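 further: binding of Prmt1 protein to compounds spotted on small-molecule microarray slides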
# [12] = yeast growth modulation, basal conditions, primary screen, YJM789 clinical isolate, OD600, 24 h (AID 1089);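 further: growth of clinical yeast isolate S. cerevisiae YJM 789 seeded 1000 cells per well; test concentration not given here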; conditions: S. cerevisiae YJM789 growth, higher = more signal, called active from +8 up or from −8 down
# [13] = fission yeast growth modulation, primary screen, strain 972, OD600, 24 h, no modulator (AID 1090);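 further: basal condition with compound alone and no growth modifier present; test concentration not given here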; conditions: S. pombe 972 growth, higher = more signal, called active from +8 up or from −8 down
# [14] = S. cerevisiae growth modulation with rapamycin, primary screen, strain BY4716, OD600, 96 h (AID 1091); conditions: higher = more signal, called active from +8 up or from −8 down; further: test concentration not given here
# [15] = biological target: Torsin-1A-interacting protein 2 (Homo sapiens) (UniProt Q8NFQ8); test: LULL1 binders on small-molecule microarray, primary screen, cell lysate, human LULL1 lysate, 635/667 nm fluorescence (AID 1092); conditions: hLULL1 lysate binding, 635 nm fluorescence, higher = more signal;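 further: probe is lysate of COS7 cells overexpressing human LULL1; score merges per-feature 667 nm fluorescence with signal-to-noise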
# [16] = E. coli growth modulation, two-sided OD650, primary screen, E. coli filamentation project, strain DRC41, 24 h (AID 1093); conditions: OD650, 24 h, higher = more signal, called active from +8 up or from −8 down;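 further: MC1000 strain lacking acrAB efflux and sulA so SOS filamentation is blocked; test concentration not given here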
# [17] = small-molecule microarray binders of probe aLefty2, primary screen, biochemical, biotinylated probe, 635/667 nm fluorescence (AID 1094); conditions: higher = more signal;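 further: score merges spot fluorescence near 667 nm with spot signal-to-noise ratio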
# [18] = system: Noggin (protein binding on small-molecule microarray); test: Noggin binders on small-molecule microarray, primary screen, biochemical, 635/667 nm fluorescence (AID 1095); conditions: 635 nm fluorescence, higher = more signal;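 further: score merges 667 nm feature fluorescence with signal to noise over triplicate slides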
# [19] = biological target: Neurogenic locus notch homolog protein 3 (Homo sapiens) (UniProt Q9UM47); test: NOTCH3 binders on small-molecule microarray, primary screen, biochemical, 635/667 nm fluorescence (AID 1096); conditions: NOTCH3 binding, 635 nm fluorescence, higher = more signal
# [20] = small-molecule microarray binders of probe aEGFR, primary screen, biochemical, biotinylated probe, 635/667 nm fluorescence (AID 1097); conditions: higher = more signal;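 further: probe is a biotinylated anti-EGFR antibody binding compounds printed on slides; score combines fluorescence near 667 nm and signal to noise of each spot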
# Chain of Torsin-1A-interacting protein 2 (Homo sapiens) (Q8NFQ8 whole entry, looked up): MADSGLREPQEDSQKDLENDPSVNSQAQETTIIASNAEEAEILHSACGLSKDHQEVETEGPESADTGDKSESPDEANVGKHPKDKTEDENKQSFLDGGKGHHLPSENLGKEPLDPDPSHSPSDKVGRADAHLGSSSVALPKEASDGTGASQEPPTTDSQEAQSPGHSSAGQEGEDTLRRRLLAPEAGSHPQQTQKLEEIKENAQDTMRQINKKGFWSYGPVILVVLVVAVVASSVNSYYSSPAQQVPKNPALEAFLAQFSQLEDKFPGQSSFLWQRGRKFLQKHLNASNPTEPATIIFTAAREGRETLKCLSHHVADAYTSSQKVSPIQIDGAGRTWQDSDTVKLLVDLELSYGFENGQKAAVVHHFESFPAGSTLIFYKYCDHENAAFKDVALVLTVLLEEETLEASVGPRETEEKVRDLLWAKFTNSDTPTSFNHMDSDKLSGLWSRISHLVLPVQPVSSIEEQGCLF
# Chain of Neurogenic locus notch homolog protein 2 (Homo sapiens) (Q04721 whole entry, looked up, canonical isoform): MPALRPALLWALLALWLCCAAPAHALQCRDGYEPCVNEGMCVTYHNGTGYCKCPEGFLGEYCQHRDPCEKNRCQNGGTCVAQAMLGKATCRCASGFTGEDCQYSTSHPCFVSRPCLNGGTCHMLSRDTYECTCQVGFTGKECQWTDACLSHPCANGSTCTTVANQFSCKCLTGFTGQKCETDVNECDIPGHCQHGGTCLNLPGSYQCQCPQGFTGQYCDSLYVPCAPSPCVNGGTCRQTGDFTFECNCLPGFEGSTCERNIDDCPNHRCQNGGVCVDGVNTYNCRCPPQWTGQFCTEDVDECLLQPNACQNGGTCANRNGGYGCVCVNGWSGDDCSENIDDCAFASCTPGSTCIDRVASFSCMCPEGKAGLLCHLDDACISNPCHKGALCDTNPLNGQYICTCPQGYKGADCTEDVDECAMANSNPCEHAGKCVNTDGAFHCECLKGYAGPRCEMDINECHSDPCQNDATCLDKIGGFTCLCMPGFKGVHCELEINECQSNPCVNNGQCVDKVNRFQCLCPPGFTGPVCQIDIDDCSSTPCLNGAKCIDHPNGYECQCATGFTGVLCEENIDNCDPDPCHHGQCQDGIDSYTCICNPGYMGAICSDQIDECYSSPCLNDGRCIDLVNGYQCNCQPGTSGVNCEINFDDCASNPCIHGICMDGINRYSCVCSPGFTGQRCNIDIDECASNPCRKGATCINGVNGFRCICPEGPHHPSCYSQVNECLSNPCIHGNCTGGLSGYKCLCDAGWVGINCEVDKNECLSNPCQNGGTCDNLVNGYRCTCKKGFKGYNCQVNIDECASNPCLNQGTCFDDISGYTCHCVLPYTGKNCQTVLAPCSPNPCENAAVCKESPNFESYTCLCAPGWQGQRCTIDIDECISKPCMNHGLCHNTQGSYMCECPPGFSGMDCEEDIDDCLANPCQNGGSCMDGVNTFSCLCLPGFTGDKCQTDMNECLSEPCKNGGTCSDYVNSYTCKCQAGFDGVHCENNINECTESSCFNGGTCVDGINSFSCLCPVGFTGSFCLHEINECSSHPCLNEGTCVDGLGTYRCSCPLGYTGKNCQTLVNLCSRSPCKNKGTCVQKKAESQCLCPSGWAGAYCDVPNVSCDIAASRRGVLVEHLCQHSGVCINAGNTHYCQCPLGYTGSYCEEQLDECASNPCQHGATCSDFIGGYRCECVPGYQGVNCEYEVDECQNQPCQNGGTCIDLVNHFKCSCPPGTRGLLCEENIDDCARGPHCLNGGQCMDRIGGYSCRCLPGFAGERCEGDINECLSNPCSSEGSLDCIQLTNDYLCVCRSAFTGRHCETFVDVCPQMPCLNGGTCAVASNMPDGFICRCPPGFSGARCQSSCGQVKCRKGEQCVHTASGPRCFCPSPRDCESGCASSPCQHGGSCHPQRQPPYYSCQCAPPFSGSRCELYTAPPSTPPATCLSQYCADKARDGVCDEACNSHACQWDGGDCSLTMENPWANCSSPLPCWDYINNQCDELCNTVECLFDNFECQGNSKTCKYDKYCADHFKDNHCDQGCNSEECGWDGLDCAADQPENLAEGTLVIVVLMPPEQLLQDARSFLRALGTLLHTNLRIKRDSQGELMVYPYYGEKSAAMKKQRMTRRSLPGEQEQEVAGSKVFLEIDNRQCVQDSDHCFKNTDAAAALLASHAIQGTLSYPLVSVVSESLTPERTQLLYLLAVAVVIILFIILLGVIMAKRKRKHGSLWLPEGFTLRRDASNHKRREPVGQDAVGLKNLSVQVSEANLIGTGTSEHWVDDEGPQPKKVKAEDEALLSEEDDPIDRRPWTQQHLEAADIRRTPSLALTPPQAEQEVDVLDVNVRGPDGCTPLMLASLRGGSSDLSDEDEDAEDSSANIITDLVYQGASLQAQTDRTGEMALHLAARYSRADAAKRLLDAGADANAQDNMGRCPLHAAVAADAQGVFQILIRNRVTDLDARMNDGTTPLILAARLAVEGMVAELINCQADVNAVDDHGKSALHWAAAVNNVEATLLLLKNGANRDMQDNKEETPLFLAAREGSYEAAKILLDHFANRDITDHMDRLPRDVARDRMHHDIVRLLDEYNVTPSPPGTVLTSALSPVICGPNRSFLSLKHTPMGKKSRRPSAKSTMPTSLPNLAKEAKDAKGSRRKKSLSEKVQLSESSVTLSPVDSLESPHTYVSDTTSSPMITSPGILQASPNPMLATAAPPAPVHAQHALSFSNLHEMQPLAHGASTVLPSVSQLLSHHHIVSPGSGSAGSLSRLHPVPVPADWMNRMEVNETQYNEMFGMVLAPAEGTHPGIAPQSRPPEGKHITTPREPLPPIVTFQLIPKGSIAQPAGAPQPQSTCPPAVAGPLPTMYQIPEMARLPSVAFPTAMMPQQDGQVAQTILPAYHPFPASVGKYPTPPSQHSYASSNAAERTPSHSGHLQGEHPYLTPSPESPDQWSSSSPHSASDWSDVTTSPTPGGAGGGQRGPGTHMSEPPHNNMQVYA
# Chain of Pro-neuregulin-1, membrane-bound isoform (Homo sapiens) (Q02297 whole entry, looked up, the tested form may be a part, canonical isoform): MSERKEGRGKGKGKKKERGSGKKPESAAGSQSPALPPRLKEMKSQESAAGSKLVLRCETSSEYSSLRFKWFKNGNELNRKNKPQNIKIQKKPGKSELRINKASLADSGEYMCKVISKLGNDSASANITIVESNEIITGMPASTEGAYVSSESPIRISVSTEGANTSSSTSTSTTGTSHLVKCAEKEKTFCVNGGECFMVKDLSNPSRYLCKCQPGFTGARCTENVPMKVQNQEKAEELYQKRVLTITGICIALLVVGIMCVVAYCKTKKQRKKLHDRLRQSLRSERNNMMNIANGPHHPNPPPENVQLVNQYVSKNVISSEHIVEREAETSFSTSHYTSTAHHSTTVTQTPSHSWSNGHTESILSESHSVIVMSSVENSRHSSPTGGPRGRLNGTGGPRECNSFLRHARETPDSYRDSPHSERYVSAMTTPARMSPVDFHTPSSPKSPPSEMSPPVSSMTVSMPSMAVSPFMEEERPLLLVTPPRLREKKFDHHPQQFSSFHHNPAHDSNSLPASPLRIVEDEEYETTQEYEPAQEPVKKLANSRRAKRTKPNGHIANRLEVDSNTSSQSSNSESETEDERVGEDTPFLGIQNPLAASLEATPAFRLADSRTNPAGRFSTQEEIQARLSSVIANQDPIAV
SMILES,composite z-score [1],composite z-score [2],composite z-score [3],composite z-score [4],composite z-score [5],composite z-score [6],composite z-score [7],z-score [8],composite z-score [9],composite z-score [10],composite z-score [11],z-score [12],z-score [13],z-score [14],composite z-score [15],z-score [16],composite z-score [17],composite z-score [18],composite z-score [19],composite z-score [20]
COC(=O)c1c(CC[C@@H](CO)NC(=O)N[C@@H](C)Cn2cc(C3(O)CCCC3)nn2)oc(C(C)=O)c1C(=O)OC,-0.36,0.715,-0.154,0.143,0.263,0.974,1.02,0.533 (inactive),0.517,0.0002,0.913,0.009 (inactive),-1.03 (inactive),-0.117 (inactive),2,-0.159 (inactive),-0.0126,0.555,0.634,-0.0237
C[C@@]1([C@@H](NC(=O)c2cccs2)c2ccc(-c3ccccc3)cc2)C[C@H]1C1CCCCC1,-0.11,-1.29,-0.428,-0.376,-0.41,0.783,-0.253,2.66 (inactive),-0.232,-0.523,-1.61,1.53 (inactive),-0.584 (inactive),-0.578 (inactive),2.95,-0.474 (inactive),-0.288,-0.786,-1.31,-0.239
NC(=O)[C@H]1[C@@H]2C(=O)O[C@@H](c3ccccc3)[C@@H](c3ccccc3)N2[C@@H](c2ccc(O)cc2)[C@]12C(=O)Nc1ccc(C#CC3(O)CCCCCC3)cc12,0.0918,0.417,-0.0454,0.607,1.35,1.5,1.35,-1.46 (inactive),0.617,0.233,1.53,0.46 (inactive),-1.09 (inactive),1.33 (inactive),3.22,0.568 (inactive),0.0441,1.2,1.03,0.0955
CCCC=C(CCC)[C@@H](NS(=O)(=O)c1cccc2cccnc12)c1ccc(C(=O)OC)cc1,3.16,1.19,0.84,1.65,1.59,0.136,0.83,1.76 (inactive),3.43,0.754,0.763,0.797 (inactive),-0.271 (inactive),0.823 (inactive),0.472,-0.376 (inactive),0.679,2.03,0.542,1.35
CN(C)C(=O)[C@@]1(Cc2ccccc2N=[N+]=[N-])N=C(c2ccc(OCCCO)cc2)O[C@H]1c1ccccc1N=[N+]=[N-],0.982,1.2,0.125,0.765,1.51,1.46,0.73,-0.325 (inactive),1.53,0.28,1.56,0.506 (inactive),-2.68 (inactive),3.01 (inactive),2.87,0.239 (inactive),0.505,0.126,1.06,0.387
C[C@H]1NC(=O)C([C@@H](C)OCc2ccccc2)NC(=O)[C@@]23C(=O)N[C@@H](Cc4ccccc4)C2[C@H](C)[C@@]2(C)O[C@H]2C3/C=C/CC/C=C/CNC1=O (stereo not given in full),-0.0367,0.245,0.0304,0.263,0.258,-0.178,-0.248,0.428 (inactive),0.114,0.127,-0.1,0.607 (inactive),-0.657 (inactive),0.261 (inactive),-0.147,2.13 (inactive),-0.016,0.598,-0.0089,0.0143
COCCOC(=O)N1C(=O)[C@@]2(c3cc(C#CCNC(N)=O)ccc31)[C@H](C(=O)N1CCCCCCC1)[C@H]1C(=O)O[C@H](c3ccccc3)[C@H](c3ccccc3)N1[C@@H]2c1ccc(OCCO)cc1,1.03,0.303,-0.0024,0.578,0.754,0.446,0.0222,-0.557 (inactive),0.7,0.443,0.543,0.872 (inactive),0.642 (inactive),3.24 (inactive),0.808,-0.299 (inactive),0.239,0.616,1.07,0.0126
COC(=O)C(CC#Cc1ccc2c(c1)[C@]1(C(=O)N2)[C@H](c2ccc(OCCO)cc2)N2[C@H](c3ccccc3)[C@H](c3ccccc3)OC(=O)[C@H]2[C@@H]1C(=O)O)C(=O)OC,0.915,0.831,0.102,0.727,0.85,2.03,1.26,-0.434 (inactive),1.37,0.398,1.53,2.49 (inactive),-0.0363 (inactive),-0.881 (inactive),3.1,1.95 (inactive),0.607,0.612,0.822,0.374
CCC[C@@H]1C[C@@]1(CCC)[C@@H](NC(=O)c1ccco1)c1ccc(Cl)cc1,-0.0089,-0.441,-0.163,0.0059,-0.259,-0.656,-1.26,-0.632 (inactive),0.161,-0.313,-1.25,0.349 (inactive),-0.0896 (inactive),0.194 (inactive),-0.825,-1.1 (inactive),-0.149,-0.174,-0.625,-0.165
Cc1ccccc1C(O)C1C=CC2C(=O)N(C)C(=O)C2N1Nc1ccc([N+](=O)[O-])cc1[N+](=O)[O-] (stereo not given),-0.0166,0.14,0.084,0.922,1.65,1.65,1.27,0.248 (inactive),1.59,-0.0645,1.56,0.426 (inactive),0.73 (inactive),0.969 (inactive),3.45,-1.24 (inactive),0.25,0.17,1.08,0.0801
